The record followed here is ChEMBL document CHEMBL1961873, “Compounds: GSK PKIS; Assays: Nanosyn kinase panel” (2012).

Test [1] concerns the target Protein kinase C gamma type (Homo sapiens) (UniProt P05129). The conditions noted are these: at 1 µM.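 Note: each value is an averaged percent inhibition of the enzyme.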
The target of test [2] is T1, Protein kinase C iota type (Homo sapiens) (UniProt P41743).
T1 sequence (whole entry): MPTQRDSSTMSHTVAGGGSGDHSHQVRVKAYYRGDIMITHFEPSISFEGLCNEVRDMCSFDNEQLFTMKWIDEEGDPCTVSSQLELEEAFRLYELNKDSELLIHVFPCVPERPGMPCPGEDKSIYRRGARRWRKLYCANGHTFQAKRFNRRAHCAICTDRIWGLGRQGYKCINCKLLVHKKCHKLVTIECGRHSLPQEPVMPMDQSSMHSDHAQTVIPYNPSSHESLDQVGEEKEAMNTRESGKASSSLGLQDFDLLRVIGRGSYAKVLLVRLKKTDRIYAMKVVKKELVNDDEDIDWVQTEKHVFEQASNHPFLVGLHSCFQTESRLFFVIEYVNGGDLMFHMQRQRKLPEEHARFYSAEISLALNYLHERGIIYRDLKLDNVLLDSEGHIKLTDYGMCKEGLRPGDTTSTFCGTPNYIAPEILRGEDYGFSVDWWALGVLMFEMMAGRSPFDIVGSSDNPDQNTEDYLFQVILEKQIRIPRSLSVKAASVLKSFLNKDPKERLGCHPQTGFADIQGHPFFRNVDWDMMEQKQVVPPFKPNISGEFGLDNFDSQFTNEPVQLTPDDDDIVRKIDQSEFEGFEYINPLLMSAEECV
The conditions noted are these: at 0.1 µM.

The target in test [3] is T1, Protein kinase C iota type (Homo sapiens). The conditions noted are these: at 1 µM.
The target in test [4] is Protein kinase C theta type (Homo sapiens) (UniProt Q04759). The conditions noted are these: at 0.1 µM.
Sequence of Protein kinase C theta type (Homo sapiens) (Q04759 whole entry, looked up): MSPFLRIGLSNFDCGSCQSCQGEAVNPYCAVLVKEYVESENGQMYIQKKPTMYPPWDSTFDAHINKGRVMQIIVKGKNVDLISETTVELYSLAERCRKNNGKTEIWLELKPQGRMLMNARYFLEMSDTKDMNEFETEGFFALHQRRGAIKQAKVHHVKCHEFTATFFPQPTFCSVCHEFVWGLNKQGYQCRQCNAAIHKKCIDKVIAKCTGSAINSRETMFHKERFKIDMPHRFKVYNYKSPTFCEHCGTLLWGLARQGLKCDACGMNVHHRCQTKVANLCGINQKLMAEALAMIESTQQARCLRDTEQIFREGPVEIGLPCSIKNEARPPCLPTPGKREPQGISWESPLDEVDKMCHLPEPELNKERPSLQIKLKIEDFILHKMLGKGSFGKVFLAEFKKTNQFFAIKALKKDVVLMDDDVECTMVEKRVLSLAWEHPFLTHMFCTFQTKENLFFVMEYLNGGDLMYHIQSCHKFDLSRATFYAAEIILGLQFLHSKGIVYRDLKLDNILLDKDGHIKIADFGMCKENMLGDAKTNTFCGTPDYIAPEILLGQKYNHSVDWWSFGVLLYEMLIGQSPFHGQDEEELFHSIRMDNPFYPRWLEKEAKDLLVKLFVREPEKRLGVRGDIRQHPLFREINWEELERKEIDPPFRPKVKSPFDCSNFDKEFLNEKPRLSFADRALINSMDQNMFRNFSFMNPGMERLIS
Test [5] shares this target. Conditions: at 1 µM.
Test [6] has as its target Protein kinase C beta type (Homo sapiens) (UniProt P05771). Conditions: at 0.1 µM.
Test [7] shares this target. The conditions noted are these: at 1 µM.
The target of test [8] is T2, Serine/threonine-protein kinase D1 (Homo sapiens) (UniProt Q15139).
T2 sequence (whole entry): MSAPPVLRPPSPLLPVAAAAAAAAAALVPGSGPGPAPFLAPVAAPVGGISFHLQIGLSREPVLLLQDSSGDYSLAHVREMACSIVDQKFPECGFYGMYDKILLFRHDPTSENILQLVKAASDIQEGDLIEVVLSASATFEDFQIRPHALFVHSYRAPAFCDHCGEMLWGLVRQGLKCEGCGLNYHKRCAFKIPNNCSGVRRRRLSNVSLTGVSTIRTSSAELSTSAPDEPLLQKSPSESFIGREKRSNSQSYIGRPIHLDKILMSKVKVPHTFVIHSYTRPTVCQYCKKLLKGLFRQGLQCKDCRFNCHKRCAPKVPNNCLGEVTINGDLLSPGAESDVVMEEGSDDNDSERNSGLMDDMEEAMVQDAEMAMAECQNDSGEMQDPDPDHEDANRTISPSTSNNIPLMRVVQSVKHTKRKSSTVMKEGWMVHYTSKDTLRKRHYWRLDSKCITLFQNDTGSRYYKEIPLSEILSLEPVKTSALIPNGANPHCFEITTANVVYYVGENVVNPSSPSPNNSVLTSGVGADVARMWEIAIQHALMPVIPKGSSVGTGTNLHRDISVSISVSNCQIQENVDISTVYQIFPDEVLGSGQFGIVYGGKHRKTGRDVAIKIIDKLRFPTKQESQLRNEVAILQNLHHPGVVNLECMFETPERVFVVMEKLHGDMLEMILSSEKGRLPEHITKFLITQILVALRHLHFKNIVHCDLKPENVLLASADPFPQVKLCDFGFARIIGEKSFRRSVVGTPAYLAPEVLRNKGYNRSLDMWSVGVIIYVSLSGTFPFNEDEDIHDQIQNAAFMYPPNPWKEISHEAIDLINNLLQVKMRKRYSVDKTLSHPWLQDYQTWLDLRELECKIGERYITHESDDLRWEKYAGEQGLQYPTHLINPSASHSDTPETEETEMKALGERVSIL
The conditions noted are these: at 0.1 µM.

Test [9] concerns the target T2, Serine/threonine-protein kinase D1 (Homo sapiens). Conditions: at 1 µM.
Test [10] addresses T3, Serine/threonine-protein kinase D2 (Homo sapiens) (UniProt Q9BZL6).
T3 sequence (whole entry): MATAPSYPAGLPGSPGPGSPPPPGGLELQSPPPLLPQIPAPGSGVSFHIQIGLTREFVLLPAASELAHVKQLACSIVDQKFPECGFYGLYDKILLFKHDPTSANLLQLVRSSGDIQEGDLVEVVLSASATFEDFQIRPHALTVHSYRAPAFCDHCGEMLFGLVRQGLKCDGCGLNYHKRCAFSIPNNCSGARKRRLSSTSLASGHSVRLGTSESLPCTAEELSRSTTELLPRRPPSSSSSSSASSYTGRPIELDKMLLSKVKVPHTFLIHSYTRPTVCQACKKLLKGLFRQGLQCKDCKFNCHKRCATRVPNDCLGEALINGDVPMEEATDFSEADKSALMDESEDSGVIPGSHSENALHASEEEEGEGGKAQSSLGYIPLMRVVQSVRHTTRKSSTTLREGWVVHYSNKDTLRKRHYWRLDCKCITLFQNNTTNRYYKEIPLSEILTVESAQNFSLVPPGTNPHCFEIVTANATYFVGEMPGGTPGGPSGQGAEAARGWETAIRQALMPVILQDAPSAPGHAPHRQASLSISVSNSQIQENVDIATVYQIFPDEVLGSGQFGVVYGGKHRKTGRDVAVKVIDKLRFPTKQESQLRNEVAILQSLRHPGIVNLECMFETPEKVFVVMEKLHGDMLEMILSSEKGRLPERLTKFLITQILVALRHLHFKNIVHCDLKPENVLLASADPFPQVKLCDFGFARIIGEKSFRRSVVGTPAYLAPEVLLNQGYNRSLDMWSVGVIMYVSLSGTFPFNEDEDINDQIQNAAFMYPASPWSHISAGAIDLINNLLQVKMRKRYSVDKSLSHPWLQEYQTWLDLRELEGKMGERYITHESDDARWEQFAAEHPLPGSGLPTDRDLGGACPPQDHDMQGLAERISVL
Conditions: at 0.1 µM.

For test [11], the target named is T3, Serine/threonine-protein kinase D2 (Homo sapiens). The conditions noted are these: at 1 µM.
The target in test [12] is T4, Serine/threonine-protein kinase D3 (Homo sapiens) (UniProt O94806).
T4 sequence (whole entry): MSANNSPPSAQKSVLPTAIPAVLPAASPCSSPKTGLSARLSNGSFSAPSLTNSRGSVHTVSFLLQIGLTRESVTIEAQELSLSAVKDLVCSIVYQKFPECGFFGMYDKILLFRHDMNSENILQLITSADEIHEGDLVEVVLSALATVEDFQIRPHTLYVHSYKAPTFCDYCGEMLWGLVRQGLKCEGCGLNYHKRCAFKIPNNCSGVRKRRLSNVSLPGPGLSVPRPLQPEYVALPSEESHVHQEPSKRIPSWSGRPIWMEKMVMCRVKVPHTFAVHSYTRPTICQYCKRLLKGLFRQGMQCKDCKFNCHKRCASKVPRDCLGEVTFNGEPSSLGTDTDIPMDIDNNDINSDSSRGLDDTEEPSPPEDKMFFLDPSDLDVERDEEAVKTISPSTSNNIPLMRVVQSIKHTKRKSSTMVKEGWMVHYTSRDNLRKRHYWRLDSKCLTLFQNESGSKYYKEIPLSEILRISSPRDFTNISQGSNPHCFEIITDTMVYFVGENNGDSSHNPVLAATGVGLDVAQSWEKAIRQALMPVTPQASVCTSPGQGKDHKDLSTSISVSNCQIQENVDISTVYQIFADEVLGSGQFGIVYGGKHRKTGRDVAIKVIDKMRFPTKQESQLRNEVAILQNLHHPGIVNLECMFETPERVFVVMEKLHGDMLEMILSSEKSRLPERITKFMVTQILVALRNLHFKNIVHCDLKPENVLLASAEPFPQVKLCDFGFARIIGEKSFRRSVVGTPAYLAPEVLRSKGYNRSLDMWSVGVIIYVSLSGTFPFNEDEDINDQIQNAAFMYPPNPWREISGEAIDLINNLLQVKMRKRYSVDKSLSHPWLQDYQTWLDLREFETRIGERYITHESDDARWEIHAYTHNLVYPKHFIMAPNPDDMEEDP
Conditions: at 0.1 µM.

Test [13] has as its target T4, Serine/threonine-protein kinase D3 (Homo sapiens). The conditions noted are these: at 1 µM.
The target of test [14] is T5, cGMP-dependent protein kinase 1 (Homo sapiens) (UniProt Q13976).
T5 sequence (whole entry): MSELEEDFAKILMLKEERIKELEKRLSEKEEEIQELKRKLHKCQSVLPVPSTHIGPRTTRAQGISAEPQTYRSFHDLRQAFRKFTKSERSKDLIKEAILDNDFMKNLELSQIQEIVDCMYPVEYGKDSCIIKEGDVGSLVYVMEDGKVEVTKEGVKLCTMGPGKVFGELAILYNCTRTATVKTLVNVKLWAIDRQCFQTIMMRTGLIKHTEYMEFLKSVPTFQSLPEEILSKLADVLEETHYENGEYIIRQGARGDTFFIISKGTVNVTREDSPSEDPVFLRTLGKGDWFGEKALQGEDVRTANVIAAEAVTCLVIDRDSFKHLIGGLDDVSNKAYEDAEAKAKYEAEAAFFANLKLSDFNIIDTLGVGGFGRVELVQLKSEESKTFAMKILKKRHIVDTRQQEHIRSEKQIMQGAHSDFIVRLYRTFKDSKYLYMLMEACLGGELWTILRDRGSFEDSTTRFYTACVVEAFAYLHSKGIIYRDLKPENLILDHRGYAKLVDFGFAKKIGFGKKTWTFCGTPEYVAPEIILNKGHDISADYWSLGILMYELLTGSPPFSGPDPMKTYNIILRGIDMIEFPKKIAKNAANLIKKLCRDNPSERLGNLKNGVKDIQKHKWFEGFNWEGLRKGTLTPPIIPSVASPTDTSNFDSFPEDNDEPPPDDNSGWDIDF
Conditions: at 0.1 µM.

Test [15] deals with T5, cGMP-dependent protein kinase 1 (Homo sapiens). Conditions: at 1 µM.
Test [16] has as its target T6, cGMP-dependent protein kinase 2 (Homo sapiens) (UniProt Q13237).
T6 sequence (whole entry): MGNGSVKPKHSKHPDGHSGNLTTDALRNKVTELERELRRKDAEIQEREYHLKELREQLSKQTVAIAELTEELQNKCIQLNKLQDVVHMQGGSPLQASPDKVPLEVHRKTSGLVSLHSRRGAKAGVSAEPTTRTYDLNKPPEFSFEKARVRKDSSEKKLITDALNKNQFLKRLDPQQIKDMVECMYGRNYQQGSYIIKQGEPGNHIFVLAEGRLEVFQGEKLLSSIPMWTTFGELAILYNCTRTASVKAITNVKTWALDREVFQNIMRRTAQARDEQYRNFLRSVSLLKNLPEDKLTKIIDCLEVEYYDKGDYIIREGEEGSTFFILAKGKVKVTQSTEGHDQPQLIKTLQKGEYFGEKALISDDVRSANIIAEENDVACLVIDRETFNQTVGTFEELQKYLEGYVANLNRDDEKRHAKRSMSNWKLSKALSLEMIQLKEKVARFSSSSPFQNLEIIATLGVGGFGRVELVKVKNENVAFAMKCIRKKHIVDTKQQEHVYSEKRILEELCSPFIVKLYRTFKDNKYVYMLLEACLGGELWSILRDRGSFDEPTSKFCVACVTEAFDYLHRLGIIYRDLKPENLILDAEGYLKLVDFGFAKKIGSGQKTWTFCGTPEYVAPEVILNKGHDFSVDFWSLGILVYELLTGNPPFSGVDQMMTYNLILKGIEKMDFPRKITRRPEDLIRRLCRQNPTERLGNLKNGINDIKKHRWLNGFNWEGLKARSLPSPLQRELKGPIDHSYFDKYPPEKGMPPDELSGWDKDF
Conditions: at 0.1 µM.

The target of test [17] is T6, cGMP-dependent protein kinase 2 (Homo sapiens). The conditions noted are these: at 1 µM.
Test [18] deals with T7, cAMP-dependent protein kinase catalytic subunit PRKX (Homo sapiens) (UniProt P51817).
T7 sequence (whole entry): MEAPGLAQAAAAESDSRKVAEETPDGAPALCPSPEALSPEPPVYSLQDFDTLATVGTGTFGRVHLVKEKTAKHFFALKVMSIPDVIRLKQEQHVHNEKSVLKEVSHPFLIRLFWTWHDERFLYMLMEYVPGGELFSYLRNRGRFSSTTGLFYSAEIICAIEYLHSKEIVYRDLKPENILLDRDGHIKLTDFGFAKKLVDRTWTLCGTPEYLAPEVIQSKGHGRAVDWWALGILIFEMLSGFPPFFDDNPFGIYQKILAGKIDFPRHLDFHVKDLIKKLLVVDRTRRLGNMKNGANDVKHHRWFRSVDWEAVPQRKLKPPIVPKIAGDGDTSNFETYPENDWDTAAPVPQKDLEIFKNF
The conditions noted are these: at 0.1 µM.

Test [19] has as its target T7, cAMP-dependent protein kinase catalytic subunit PRKX (Homo sapiens). The conditions noted are these: at 1 µM.
Test [20] concerns the target Rho-associated protein kinase 1 (Homo sapiens) (UniProt Q13464). Conditions: at 0.1 µM.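 Note: values are mean percent inhibition of ROCK1.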

Molecules are shown by their SMILES.

Sequence of Protein kinase C beta type (Homo sapiens) (P05771 2-671 limits assumed): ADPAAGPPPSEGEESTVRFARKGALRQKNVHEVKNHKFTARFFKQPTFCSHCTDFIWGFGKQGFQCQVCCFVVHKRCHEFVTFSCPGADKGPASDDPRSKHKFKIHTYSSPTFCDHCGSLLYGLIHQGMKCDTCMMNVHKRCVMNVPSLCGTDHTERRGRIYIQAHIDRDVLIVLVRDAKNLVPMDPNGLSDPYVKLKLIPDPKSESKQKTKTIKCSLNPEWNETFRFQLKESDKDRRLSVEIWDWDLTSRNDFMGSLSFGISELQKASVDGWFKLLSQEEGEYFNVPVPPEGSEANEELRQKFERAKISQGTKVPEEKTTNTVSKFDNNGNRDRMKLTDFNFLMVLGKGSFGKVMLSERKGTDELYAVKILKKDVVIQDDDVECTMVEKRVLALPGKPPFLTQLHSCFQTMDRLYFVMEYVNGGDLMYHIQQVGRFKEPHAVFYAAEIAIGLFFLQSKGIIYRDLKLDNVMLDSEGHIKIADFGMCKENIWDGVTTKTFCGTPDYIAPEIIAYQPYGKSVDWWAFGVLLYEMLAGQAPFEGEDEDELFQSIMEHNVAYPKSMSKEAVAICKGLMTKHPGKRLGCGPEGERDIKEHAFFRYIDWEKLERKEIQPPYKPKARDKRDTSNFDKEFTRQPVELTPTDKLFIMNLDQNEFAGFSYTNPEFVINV
Sequence of Rho-associated protein kinase 1 (Homo sapiens) (Q13464 2-1354 limits assumed): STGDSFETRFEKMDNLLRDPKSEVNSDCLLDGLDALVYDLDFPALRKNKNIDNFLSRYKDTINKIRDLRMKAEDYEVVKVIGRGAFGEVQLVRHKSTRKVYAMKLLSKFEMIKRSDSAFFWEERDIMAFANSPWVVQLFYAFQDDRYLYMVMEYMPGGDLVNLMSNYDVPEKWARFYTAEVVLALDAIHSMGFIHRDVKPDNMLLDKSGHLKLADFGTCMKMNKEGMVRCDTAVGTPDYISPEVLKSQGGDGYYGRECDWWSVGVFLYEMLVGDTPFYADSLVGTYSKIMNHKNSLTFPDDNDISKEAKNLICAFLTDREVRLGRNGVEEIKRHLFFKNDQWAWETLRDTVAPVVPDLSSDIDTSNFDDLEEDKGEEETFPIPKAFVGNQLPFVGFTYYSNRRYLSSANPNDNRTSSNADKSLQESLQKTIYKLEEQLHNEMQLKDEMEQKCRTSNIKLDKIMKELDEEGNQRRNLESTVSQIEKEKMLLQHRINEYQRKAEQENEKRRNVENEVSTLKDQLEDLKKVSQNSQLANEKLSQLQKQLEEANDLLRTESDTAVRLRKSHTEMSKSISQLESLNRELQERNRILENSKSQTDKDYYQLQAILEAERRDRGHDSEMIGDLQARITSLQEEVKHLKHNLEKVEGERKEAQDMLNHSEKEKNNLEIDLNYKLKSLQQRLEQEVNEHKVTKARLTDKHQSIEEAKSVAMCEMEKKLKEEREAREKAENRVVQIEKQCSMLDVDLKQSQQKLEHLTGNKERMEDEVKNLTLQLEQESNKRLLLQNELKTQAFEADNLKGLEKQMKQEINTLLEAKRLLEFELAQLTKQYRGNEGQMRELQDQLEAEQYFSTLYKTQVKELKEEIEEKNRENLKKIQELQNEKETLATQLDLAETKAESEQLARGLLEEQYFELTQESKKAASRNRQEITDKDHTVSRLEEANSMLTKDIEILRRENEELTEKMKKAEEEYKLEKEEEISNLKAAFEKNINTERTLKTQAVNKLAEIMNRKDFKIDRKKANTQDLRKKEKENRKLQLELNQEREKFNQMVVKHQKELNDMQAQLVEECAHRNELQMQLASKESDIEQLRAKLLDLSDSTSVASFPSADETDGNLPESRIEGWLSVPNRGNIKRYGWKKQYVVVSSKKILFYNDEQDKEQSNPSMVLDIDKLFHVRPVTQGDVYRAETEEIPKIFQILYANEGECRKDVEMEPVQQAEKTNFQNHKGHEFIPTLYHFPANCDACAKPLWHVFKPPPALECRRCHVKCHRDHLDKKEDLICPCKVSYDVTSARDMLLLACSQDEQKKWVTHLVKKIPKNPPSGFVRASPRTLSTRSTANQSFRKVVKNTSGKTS

A word on the inhibition: it is the drop in the measured response relative to a control, in per cent. Regarding `CS(=O)(=O)CCNCc1cc(-c2cc3c(Nc4ccc(OCc5cccc(F)c5)c(Cl)c4)ncnc3s2)cs1`, the inhibition stood at 0.58% in [1]; 1.33% in test [2]; 1.53% in test [3]; 2.91% in test [4]; 4.44% in test [5]; 0.62% in test [6]. The inhibition in test [7] worked out at 2%; in test [8], 4.69%; in test [9], 8.12%; in test [10] it was 4.1%; in test [11], 4.68%; in test [12], 4.68%. Further, the inhibition came to 5.41% in test [13]; 4.85% in test [14]; 8.33% in test [15]; 3.09% in [16]; 4.67% in [17]; 1.65% in test [18]. The inhibition came out at 2.04% in test [19] and 3.25% in test [20].
With `O=C1NC(=O)C(c2cccc(Cl)c2)=C1Nc1ccc(Cl)c(C(=O)O)c1`, the inhibition in test [1] is 4.28%; in [2], 0.11%; in test [3] it was 0.87%; in test [4], 1.72%; in test [5], 3.51%; in test [6], 1%. Also, the inhibition in test [7] amounted to 1.2%; in test [8], 2.5%; in test [9], 3.42%; in [10], 3.1%; in test [11], 3.62%; in test [12], 2.22%. Also, the inhibition was 2.81% in [13]; 1.11% in [14]; 2% in test [15]; -0.19% in [16]; 1.58% in test [17]; 2.51% in [18]. Moreover, the results for the inhibition in [19] and in test [20] were 2.74% and -0.01%, respectively.
